RORgamma inh: blocks mouse ROR gamma transcriptional activity. 310,000 tested, 5.4% active. Potency, µM (highest dose often 53.6 µM), actives largely listed as inhibitors. AID 2551. Drosophila S2 Gal4-RORgamma UAS-luciferase reporter, 20 h. P51450; note: nearly all actives have a fitted effect of over 60% in size
Target sequence (P51450 whole entry, looked up, the tested form may be a part): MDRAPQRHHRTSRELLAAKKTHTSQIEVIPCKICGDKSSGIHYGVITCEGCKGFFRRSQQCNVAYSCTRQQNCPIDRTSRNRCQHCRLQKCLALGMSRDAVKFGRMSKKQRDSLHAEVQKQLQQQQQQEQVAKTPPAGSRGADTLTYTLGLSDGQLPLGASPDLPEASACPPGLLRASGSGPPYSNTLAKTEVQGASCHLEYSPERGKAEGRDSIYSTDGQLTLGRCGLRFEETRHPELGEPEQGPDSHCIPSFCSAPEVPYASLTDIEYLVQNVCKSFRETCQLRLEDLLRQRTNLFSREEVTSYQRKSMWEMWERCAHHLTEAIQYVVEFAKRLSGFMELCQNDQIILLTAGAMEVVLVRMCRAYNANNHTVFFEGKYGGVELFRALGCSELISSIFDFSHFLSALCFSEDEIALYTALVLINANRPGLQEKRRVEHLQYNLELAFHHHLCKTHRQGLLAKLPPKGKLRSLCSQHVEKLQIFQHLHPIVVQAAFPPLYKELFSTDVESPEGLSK
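ROR gamma transcriptional activity was tracked as Gal4-UAS luciferase output in stably transfected Drosophila Schneider cells, with compound added 1 hr before 700 uM copper sulfate induction and a 20 hr ambient-temperature incubation.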
Giardia kill: kills Giardia lamblia. activity change, % at 7.66 µM, hits read low. Giardia lamblia trophozoite viability. 340,000 tested, 0.15% active; in the data active = activity change below about -80%; inconclusive = between about -30% and that limit;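 note: parasites exposed to compound for two days anaerobically before the ATP read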
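Media and compound were dispensed first, then trophozoites at 100 cells/well; plates sat 48 hrs at 37 deg C without oxygen before ATP luminescence reagent was added and read after 15-30 min at room temperature.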
p53 reactivation: restores transcriptional activity of mutant p53. 320,000 tested, 0.063% active. H1299 p53-A138V BP100-luciferase reporter, luminescence, 24 h. AID 504706. Potency, µM (titrated, usually from 92.2 µM), most hits filed as activators; note: nearly all actives have a fitted effect of over 45% in size
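p53-null H1299 cells stably carrying temperature-sensitive p53-A138V and a BP100-luciferase reporter were pinned with compounds (4-point, 1:5 series) and held 24 hrs at 37 deg C. Luminescence was read 10 min after detection reagent.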
BRCA1 expr up: increases BRCA1 expression; 380,000 tested, 1.1% active; Potency, µM (top dose mostly 46.1 µM), most hits filed as activators; MCF7-BRCA1-FFLuc reporter, luminescence, 48 h; response scale: scaled: vehicle 0%, 10 µM genistein 100%; note: nearly all actives have a fitted effect of over 80% in size
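MCF7-BRCA1-FFLuc cells, 2000/well in phenol-red-free MEM, attached 2 h then treated 48 h at 37 C. Luciferase luminescence read 15 min after reagent; normalized to genistein maximum activation (10microM) and DMSO, concentration-response fitted.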
ELG1 repair inh: blocks ELG1-dependent DNA repair in HEK293T cells. HEK293T ELG1-luciferase reporter, luminescence, 16 h; DNA damage induced by 5-fluorouridine. Potency, µM (series often up to 46.1 µM), hits mostly inhibitors. 330,000 tested, 2.3% active. AID 504467; note: nearly all actives have a fitted effect of over 55% in size
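Overnight (16 hr) co-exposure of 2,000 cells/well to 5-fluorouridine and compound at 37 °C preceded detection. Luciferase was quantified via ONE-Glo luminescence; loss of signal denotes inhibition.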
Gal4-VP16 FLuc: inhibits Gal4-VP16 luciferase reporter, ROR gamma counter-screen; Drosophila S2 Gal4-VP16 UAS-luciferase, luminescence, 20 h; Potency, µM (titrated, usually from 53.6 µM), usual class: inhibitors; 310,000 tested, 3.5% active; AID 2546;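 note: Gal4-VP16 expression switched on by copper sulfate through the metallothionein promoter; nearly all actives have a fitted effect of over 50% in size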
Large screens that a line does not name were inactive. Sampled rows, rich in hits. Any-hit rate of the full collection: about 7.6%. Unless noted, calls come from the whole dose curve; as a rule, active = well fitted curve in the direction sought with a large enough effect; inconclusive = small, poorly fitted or top-dose-only effect, or another doubt; inactive = no such curve, though single readings can be large; an effect the other way counts as inactive or inconclusive.

COc1ccc(OC)c(/C=N\NC(=O)c2ccc(-c3ccccc3)cc2)c1	ELG1 repair inh inconclusive
CCC1C/C(=C\c2cc(OC)c(OC)cc2OC)C(=O)/C(=C/c2cc(OC)c(OC)cc2OC)C1 (stereo not given)	ELG1 repair inh 6.5µM
O=C(NC(=S)Nc1ccc2c(c1)OCO2)c1ccc(Cl)cc1	RORgamma inh 5.01µM, p53 reactivation inconclusive, BRCA1 expr up 6.31µM, ELG1 repair inh inconclusive, Gal4-VP16 FLuc 5.62µM
O=C(COc1ccccc1)NCC(=O)N1CCCC1	none
COc1ccccc1OCC(=O)NNC(=O)C1CCN(c2ncnc3sc(C)c(C)c23)CC1	ELG1 repair inh inconclusive (no result: RORgamma inh, Gal4-VP16 FLuc)
O=C(COc1ccc(-c2ccccc2)cc1)N1CCCC1	BRCA1 expr up 12.6µM
Cc1ccsc1/C=N/n1c(-c2cccnc2)n[nH]c1=S	RORgamma inh 11µM
COCC(C)N=C1NN=C(c2cc(C)n(Cc3ccccc3Cl)c2C)CS1 (stereo not given)	ELG1 repair inh inconclusive
C[C@@H]1CN([C@H](C)CO)C(=O)Cc2cc(NC(=O)Nc3ccccc3)ccc2O[C@@H]1CN(C)Cc1ccc2c(c1)OCO2	ELG1 repair inh 16µM (no result: RORgamma inh, Gal4-VP16 FLuc)
Cc1ccc(NC(=O)CN2CCc3cc4c(cc3C2C)OCCCO4)cc1 (stereo not given)	ELG1 repair inh 18.3µM
COc1ccc(/C=C/C(=O)NC2CCS(=O)(=O)C2)cc1 (stereo not given)	none (no result: RORgamma inh, Gal4-VP16 FLuc)
CCOC(=O)Cc1cc(=O)n2[nH]c(C)c(-c3ccccc3)c2n1	RORgamma inh 13µM, Gal4-VP16 FLuc inconclusive
O=C(NCc1ccco1)c1nn2c(C(F)(F)F)cc(-c3cccs3)nc2c1Cl	none
CCN(C(=O)c1ccccc1F)c1nc(-c2ccc(OC)cc2)cs1	RORgamma inh inconclusive, BRCA1 expr up 7.9µM, ELG1 repair inh inconclusive
CCN(CC)CCn1nc2c3c(cccc3c1=O)-c1ccccc1-2	ELG1 repair inh inconclusive
CCO[C@@H]1OC(C(=O)NCc2ccccc2)=C[C@H](C)[C@H]1CCCO	RORgamma inh inconclusive, Giardia kill inconclusive
CCc1ccc2nc(N(CCCN(C)C)C(=O)c3ccc(S(=O)(=O)N4CCCC4)cc3)sc2c1	ELG1 repair inh inconclusive
CCC(CC)C(=O)Nc1ccc([N+](=O)[O-])cn1	none
CC1CCN(S(=O)(=O)c2ccc(NC(=O)c3ccco3)cc2)CC1	none
COc1c(F)c(F)c(C(=O)Nc2ccc(N3CCN(C(C)=O)CC3)c(Cl)c2)c(F)c1F	ELG1 repair inh 23.1µM
O=C(NCCOc1ccccc1F)C1CCC(=O)N(CCc2cccc(F)c2)C1 (stereo not given)	none
COc1ccc(Nc2nc(N)nc(CSC(=S)N3CCCCC3C)n2)cc1 (stereo not given)	RORgamma inh 12.6µM
O=C(NC1CCSc2ccccc21)c1c(F)cccc1Cl (stereo not given)	none
COc1cccc(CNc2nc3cc(-c4cccc(OC)c4)sc3c(=O)n2C)c1	none (no result: RORgamma inh, Giardia kill, p53 reactivation, ELG1 repair inh, Gal4-VP16 FLuc)
Cc1cc(-c2csc(Nc3ccccn3)n2)ccc1F	RORgamma inh 1µM, ELG1 repair inh inconclusive, Gal4-VP16 FLuc inconclusive (no result: p53 reactivation)
CC(C)CNC(=S)NC1CC2CCCC(C1)N2Cc1ccco1 (stereo not given)	none
Cc1cc(C)nc(/N=C(\N)N(Cc2ccccc2)Cc2ccccc2)n1	RORgamma inh 11.2µM
O=C(CCCn1c(=S)[nH]c2cc3c(cc2c1=O)OCO3)N1CCN(c2ccccn2)CC1	RORgamma inh 13µM, ELG1 repair inh 15µM, Gal4-VP16 FLuc inconclusive
C/C(=N/NC(=O)c1nnn(-c2nonc2N)c1COc1ccccc1)c1ccccc1Cl	RORgamma inh 22µM, Gal4-VP16 FLuc inconclusive
COc1cc2c(-c3ccc(O)cc3)nc3c(c(C)nn3-c3ccccc3)c2cc1OC	ELG1 repair inh 9.2µM, Gal4-VP16 FLuc inconclusive
COc1ccc(-c2csc(C(C)(O)c3cccc(F)c3)n2)cn1 (stereo not given)	none (no result: RORgamma inh, Giardia kill, p53 reactivation, ELG1 repair inh, Gal4-VP16 FLuc)
COC(=O)C(Cc1c[nH]c2ccccc12)NC(=O)c1ccc2nc[nH]c2c1 (stereo not given)	BRCA1 expr up 10µM, ELG1 repair inh inconclusive (no result: RORgamma inh, Gal4-VP16 FLuc)
COc1ccc(Br)cc1C(=O)Nc1ccc(-c2nc3ncccc3o2)cc1C	none (no result: RORgamma inh, Giardia kill, p53 reactivation, ELG1 repair inh, Gal4-VP16 FLuc)
